Source: publication PMC3795721, “Screening for Protein-DNA Interactions by Automatable DNA-Protein Interaction ELISA”

Target: AT4G31550 (Arabidopsis thaliana, UniProt Q9SV15 228-325)
Experiment: DPI-ELISA; DPI-ELISA, streptavidin 384-well plate, 1-2 pmol biotinylated dsDNA per well, crude native E. coli extract, anti-His detection; buffer as in Brand et al. [46],; high values mean tight binding
Settings: tags: C-terminal His (pET-DEST42); label: 5' biotin on forward strand; dsDNA, one strand shown

Chain of AT4G31550 (Q9SV15 228-325): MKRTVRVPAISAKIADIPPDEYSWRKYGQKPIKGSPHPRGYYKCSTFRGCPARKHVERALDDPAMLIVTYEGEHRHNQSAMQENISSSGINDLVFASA

## AAAAAATCCACGACTCAGCAGCTCTTAAAA
  binding signal: 0.68 ± 0.0707 absorbance

## AAAAAAAGTTTGACCTTGGCGTTCGTAAAA
  binding signal: 3.5 ± 0.148 absorbance

## AAAAAAACTCTCCGGGTACAATTGCAAAAA
  binding signal: 0.605 ± 0.205 absorbance

## AAAAAATGGATCTTTACTTTAGGCCAAAAA
  binding signal: 0.92 ± 0.424 absorbance

## AAAAAAATTTTTAGTTTTAATTTTGGAAAA
  binding signal: 0.615 ± 0.106 absorbance

## AAAAAAGTTGCCGACGATTGCGGGTTAAAA
  binding signal: 0.735 ± 0.163 absorbance

## AAAAAATGTTTTTTAGAGGTGTGCAAAAAA
  binding signal: 0.57 ± 0.0849 absorbance

## AAAAAATATGGCACTCGCCGCACATCAAAA
  binding signal: 0.755 ± 0.191 absorbance

## AAAAAACCCGGTTGGAGAAAATAATTAAAA
  binding signal: 0.55 ± 0.127 absorbance

## AAAAAAACTTCTGTCCCTGTTCCCGTAAAA
  binding signal: 0.55 ± 0.127 absorbance

## AAAAAACCGCTTACATTGCGTTGTCGAAAA
  binding signal: 0.605 ± 0.0495 absorbance

## AAAAAATGGTCGATCCGCATGCAGTTAAAA
  binding signal: 0.52 ± 0.099 absorbance

## AAAAAAAGGGTGCTATTCGTCGACACAAAA
  binding signal: 0.63 ± 0.141 absorbance

## AAAAAATATATTTTCAGCTTTAATCTAAAA
  binding signal: 0.685 ± 0.106 absorbance

## AAAAAATTCAGAGCTTCGAGGTTCCGAAAA
  binding signal: 0.66 ± 0.0707 absorbance

## AAAAAACCTTACCTCATCCCTATCCCAAAA
  binding signal: 0.605 ± 0.134 absorbance

## AAAAAATCAGTCTGAGACTTACAACTAAAA
  binding signal: 0.84 ± 0.283 absorbance

## AAAAAATCGCGAACGTACGTCCGCGGAAAA
  binding signal: 0.51 ± 0.113 absorbance

## AAAAAAAAGCTTCGGAGTCTTGAGAAAAAA
  binding signal: 0.685 ± 0.0354 absorbance

## AAAAAACCTCTTGTCTCTGCTCTCCCAAAA
  binding signal: 0.575 ± 0.106 absorbance

## AAAAAACACTGCACTATTGGGAGTTCAAAA
  binding signal: 0.615 ± 0.177 absorbance

## AAAAAACACTCACACCTATACGGCTCAAAA
  binding signal: 0.665 ± 0.233 absorbance

## AAAAAATGCCCTTTTTATCTTTATGTAAAA
  binding signal: 0.65 ± 0.0707 absorbance

## AAAAAATTAGTCCTGATTCAATCTTCAAAA
  binding signal: 0.755 ± 0.106 absorbance
